# Out of some 5,500 compounds screened, about 2,000 (36%) were called active. Not shown: some 18% with an inconclusive outcome. This is one part of the list. Unmarked numbers belong to inactive results. Cut-off read from the data, not from the text of the source: active = normalized growth mostly below about 0.91 (no sharp cut-off); inconclusive = no clear call, values can overlap the other calls; inactive = mostly above about 0.92.
# Test: chemical genetic growth profiling, strain panel (AID 1159580);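 note: tested at 20 µM; growth read once vehicle control cultures reached saturation at 30 °C; 1 = growth at the plate median or of vehicle wells; lower values mean less growth of the strain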
# Settings: S. cerevisiae deletion strains, growth OD
compound,measurement,setting,value
CC1(C)CC[C@@]2(C(=O)O)C(C1)C1=CCC3[C@@]4(C)CC[C@H](O)C(C)(C)C4CC[C@@]3(C)[C@]1(C)C[C@@H]2O (stereo not given in full),normalized growth,"locus YAL013W, strain DEP1, hits give low values",1.02
same,normalized growth,"locus YAL021C, strain ccr4, hits give low values",1.01
same,normalized growth,"locus YAL026C, strain drs2, hits give low values",1.01
same,normalized growth,"locus YAL030W, strain snc1, hits give low values",1.01
same,normalized growth,"locus YBL061C, strain skt5, hits give low values",1.03
same,normalized growth,"locus YBR009C, strain hhf1, hits give low values",1.01
same,normalized growth,"locus YBR021W, strain FUR4, hits give low values",0.996
same,normalized growth,"locus YBR023C, strain chs3, hits give low values",1.02
same,normalized growth,"locus YBR171W, strain sec66, hits give low values",1.02
same,normalized growth,"locus YBR229C, strain ROT2, hits give low values",1.03
same,normalized growth,"locus YBR231C, strain swc5, hits give low values",1.03
same,normalized growth,"locus YBR279W, strain paf1, hits give low values",1.02
same,normalized growth,"locus YCL011C, strain gbp2, hits give low values",1.02
same,normalized growth,"locus YCL016C, strain dcc1, hits give low values",1.02
same,normalized growth,"locus YCL029C, strain bik1, hits give low values",0.992
same,normalized growth,"locus YCL061C, strain MRC1, hits give low values",1.01
same,normalized growth,"locus YCL069W, strain vba3, hits give low values",1.01
same,normalized growth,"locus YCR088W, strain abp1, hits give low values",1.01
same,normalized growth,"locus YDL005C, strain med2, hits give low values",1.01
same,normalized growth,"locus YDL035C, strain GPR1, hits give low values",1
same,normalized growth,"locus YDL040C, strain nat1, hits give low values",1.02
same,normalized growth,"locus YDL074C, strain BRE1, hits give low values",1
same,normalized growth,"locus YDL101C, strain DUN1, hits give low values",0.827 (active)
same,normalized growth,"locus YDL185W, strain tfp1, hits give low values",1.02
same,normalized growth,"locus YDL192W, strain arf1, hits give low values",1.05
same,normalized growth,"locus YDR001C, strain nth1, hits give low values",1.01
same,normalized growth,"locus YDR069C, strain doa4, hits give low values",1.05
same,normalized growth,"locus YDR101C, strain arx1, hits give low values",1.02
same,normalized growth,"locus YDR137W, strain rgp1, hits give low values",0.828 (active)
same,normalized growth,"locus YDR150W, strain NUM1, hits give low values",1.03
same,normalized growth,"locus YDR159W, strain sac3, hits give low values",0.953
same,normalized growth,"locus YDR162C, strain NBP2, hits give low values",1.01
same,normalized growth,"locus YDR195W, strain ref2",0.952
same,normalized growth,"locus YDR297W, strain sur2, hits give low values",1.01
same,normalized growth,"locus YDR318W, strain mcm21, hits give low values",1.03
same,normalized growth,"locus YDR334W, strain swr1, hits give low values",1.01
same,normalized growth,"locus YDR335W, strain msn5, hits give low values",1.02
same,normalized growth,"locus YDR388W, hits give low values",1.03
same,normalized growth,"locus YDR392W, strain spt3, hits give low values",1.01
same,normalized growth,"locus YDR502C, strain sam2, hits give low values",1.05
same,normalized growth,"locus YEL003W, strain gim4, hits give low values",1.03
same,normalized growth,"locus YEL037C, strain rad23, hits give low values",1.02
same,normalized growth,"locus YEL061C, strain CIN8 (second series), hits give low values",1.02
same,normalized growth,"locus YEL061C, strain CIN8, hits give low values",1.02
same,normalized growth,"locus YER015W, strain faa2, hits give low values",1.03
same,normalized growth,"locus YER016W, strain bim1, hits give low values",1
same,normalized growth,"locus YER110C, hits give low values",1.03
same,normalized growth,"locus YER111C, strain swi4, hits give low values",1.01
same,normalized growth,"locus YER155C, strain BEM2 (second series), hits give low values",1
same,normalized growth,"locus YER155C, strain BEM2, hits give low values",1.03
same,normalized growth,"locus YER167W, strain BCK2, hits give low values",1.04
same,normalized growth,"locus YFR010W, strain ubp6, hits give low values",1.04
same,normalized growth,"locus YGL078C, strain dbp3, hits give low values",1.03
same,normalized growth,"locus YGL086W, strain mad1, hits give low values",1.22 [resistant] (active)
same,normalized growth,"locus YGL167C, strain pmr1, hits give low values",1.01
same,normalized growth,"locus YGL173C, strain kem1, hits give low values",1.01
same,normalized growth,"locus YGL227W, strain vid30, hits give low values",1.01
same,normalized growth,"locus YGL240W, strain doc1, hits give low values",1
same,normalized growth,"locus YGL248W, strain PDE1, hits give low values",1.02
same,normalized growth,"locus YGL253W, strain hxk2, hits give low values",1.02
same,normalized growth,"locus YGR078C, strain PAC10, hits give low values",1.05
same,normalized growth,"locus YGR135W, strain pre9, hits give low values",1.05
same,normalized growth,"locus YGR252W, strain gcn5, hits give low values",1.07
same,normalized growth,"locus YHR013C, strain ard1, hits give low values",1.1
same,normalized growth,"locus YHR027C, strain rpn1, hits give low values",1.02
same,normalized growth,"locus YHR030C, strain SLT2, hits give low values",1.04
same,normalized growth,"locus YHR079C, strain IRE1 (second series), hits give low values",1.01
same,normalized growth,"locus YHR094C, strain hxt1, hits give low values",1.02
same,normalized growth,"locus YHR129C, strain ARP1, hits give low values",1.04
same,normalized growth,"locus YHR142W, strain chs7, hits give low values",1.03
same,normalized growth,"locus YHR200W, strain rpn10, hits give low values",1.04
same,normalized growth,"locus YIL066C, strain RNR3, hits give low values",1.05
same,normalized growth,"locus YIL073C, strain SPO22, hits give low values",1.15
same,normalized growth,"locus YIL125W, strain kgd1, hits give low values",1.02
same,normalized growth,"locus YIR030C, strain dcg1, hits give low values",1.1 [resistant] (active)
same,normalized growth,"locus YJL092W, strain hpr5, hits give low values",1.01
same,normalized growth,"locus YJL095W, strain BCK1 (second series), hits give low values",1.01
same,normalized growth,"locus YJL095W, strain BCK1, hits give low values",0.973
same,normalized growth,"locus YJL115W, strain asf1, hits give low values",1.02
same,normalized growth,"locus YJL129C, strain trk1, hits give low values",1.02
same,normalized growth,"locus YJL134W, strain LCB3, hits give low values",1.02
same,normalized growth,"locus YJL154C, strain vps35, hits give low values",1
same,normalized growth,"locus YJL164C, strain tpk1, hits give low values",1.03
same,normalized growth,"locus YJL166W, strain qcr8, hits give low values",1.01
same,normalized growth,"locus YJL168C, strain set2, hits give low values",1.04
same,normalized growth,"locus YJL187C, strain SWE1 (second series), hits give low values",1.02
same,normalized growth,"locus YJL187C, strain SWE1, hits give low values",1.01
same,normalized growth,"locus YJR043C, strain POL32, hits give low values",1.02
same,normalized growth,"locus YKL009W, strain mrt4, hits give low values",1.16 [resistant] (active)
same,normalized growth,"locus YKL068W, hits give low values",1.19 [resistant] (active)
same,normalized growth,"locus YKL085W, strain MDH1 (second series), hits give low values",1.24 [resistant] (active)
same,normalized growth,"locus YKL085W, strain MDH1, hits give low values",1.24 [resistant] (active)
same,normalized growth,"locus YKL160W, strain elf1, hits give low values",0.995
same,normalized growth,"locus YKL190W, strain CNB1, hits give low values",1.03
same,normalized growth,"locus YKR001C, strain vps1, hits give low values",1.03
same,normalized growth,"locus YKR026C, strain gcn3, hits give low values",0.988
same,normalized growth,"locus YKR091W, strain srl3, hits give low values",1.01
same,normalized growth,"locus YLL001W, strain dnm1, hits give low values",1.02
same,normalized growth,"locus YLL026W, hits give low values",1.01
same,normalized growth,"locus YLL041C, strain sdh2, hits give low values",1.01
same,normalized growth,"locus YLR027C, strain aat2, hits give low values",1.02
same,normalized growth,"locus YLR039C, strain RIC1, hits give low values",0.866
same,normalized growth,"locus YLR058C, strain SHM2, hits give low values",1.03
same,normalized growth,"locus YLR102C, strain apc9, hits give low values",1.02
same,normalized growth,"locus YLR221C, strain rsa3, hits give low values",1.02
same,normalized growth,"locus YLR258W, strain gsy2, hits give low values",1.01
same,normalized growth,"locus YLR262C, strain YPT6 (second series), hits give low values",0.871
same,normalized growth,"locus YLR262C, strain YPT6, hits give low values",0.827
same,normalized growth,"locus YLR268W, strain sec22, hits give low values",1.01
same,normalized growth,"locus YLR320W, strain mms22, hits give low values",1.02
same,normalized growth,"locus YLR330W, strain CHS5, hits give low values",1.03
same,normalized growth,"locus YLR342W, strain FKS1 (second series), hits give low values",0.97
same,normalized growth,"locus YLR342W, strain FKS1, hits give low values",1.02
same,normalized growth,"locus YLR357W, strain rsc2, hits give low values",1
same,normalized growth,"locus YLR370C, strain arc18, hits give low values",1.02
same,normalized growth,"locus YLR371W, strain rom2, hits give low values",1.01
same,normalized growth,"locus YLR384C, strain iki3, hits give low values",1.02
same,normalized growth,"locus YLR418C, strain cdc73, hits give low values",1.19 [resistant] (active)
same,normalized growth,"locus YML016C, strain PPZ1, hits give low values",1.03
same,normalized growth,"locus YML032C, strain rad52, hits give low values",1.02
same,normalized growth,"locus YML120C, strain ndi1, hits give low values",1.02
same,normalized growth,"locus YML124C, strain tub3, hits give low values",1.05
same,normalized growth,"locus YMR058W, strain fet3, hits give low values",1.03
same,normalized growth,"locus YMR078C, strain ctf18, hits give low values",1.03
same,normalized growth,"locus YMR125W, strain sto1, hits give low values",1.03
same,normalized growth,"locus YMR129W, hits give low values",1.02
same,normalized growth,"locus YMR205C, strain PFK2, hits give low values",0.984
same,normalized growth,"locus YMR223W, strain ubp8, hits give low values",1.01
same,normalized growth,"locus YMR231W, strain pep5, hits give low values",1.01
same,normalized growth,"locus YMR307W, strain GAS1, hits give low values",0.909
same,normalized growth,"locus YNL067W, strain RPL9B, hits give low values",1.02
same,normalized growth,"locus YNL071W, strain lat1, hits give low values",1.01
same,normalized growth,"locus YNL128W, strain TEP1, hits give low values",0.874
same,normalized growth,"locus YNL153C, strain GIM3, hits give low values",1.02
same,normalized growth,"locus YNL209W, strain ssb2, hits give low values",1.03
same,normalized growth,"locus YNL233W, strain BNI4, hits give low values",1.03
same,normalized growth,"locus YNL248C, strain rpa49, hits give low values",1.01
same,normalized growth,"locus YNL250W, strain rad50, hits give low values",1.04
same,normalized growth,"locus YNL271C, strain bni1, hits give low values",1.02
same,normalized growth,"locus YNL298W, strain CLA4, hits give low values",1.02
same,normalized growth,"locus YNL307C, strain MCK1, hits give low values",1.05
same,normalized growth,"locus YNL322C, strain KRE1 (second series), hits give low values",0.998
same,normalized growth,"locus YNR049C, strain mso1, hits give low values",1.01
same,normalized growth,"locus YNR052C, strain pop2, hits give low values",1.03
same,normalized growth,"locus YOL006C, strain TOP1, hits give low values",1.17
same,normalized growth,"locus YOL012C, strain htz1",1.06
same,normalized growth,"locus YOL147C, strain pex11, hits give low values",1.03
same,normalized growth,"locus YOR001W, strain rrp6, hits give low values",1
same,normalized growth,"locus YOR061W, strain CKA2, hits give low values",1
same,normalized growth,"locus YOR069W, strain VPS5, hits give low values",1.01
same,normalized growth,"locus YOR070C, strain gyp1, hits give low values",1.03
same,normalized growth,"locus YOR080W, strain dia2, hits give low values",1.01
same,normalized growth,"locus YOR083W, strain WHI5, hits give low values",0.996
same,normalized growth,"locus YOR106W, strain vam3, hits give low values",1
same,normalized growth,"locus YOR136W, strain idh2, hits give low values",1.04
same,normalized growth,"locus YOR144C, strain elg1, hits give low values",1.03
same,normalized growth,"locus YOR184W, strain ser1, hits give low values",1
same,normalized growth,"locus YOR265W, strain rbl2, hits give low values",1.03
same,normalized growth,"locus YOR270C, strain vph1, hits give low values",1.11
same,normalized growth,"locus YOR290C, strain snf2, hits give low values",0.991
same,normalized growth,"locus YOR316C, strain cot1, hits give low values",1.03
same,normalized growth,"locus YPL051W, strain arl3, hits give low values",0.99
same,normalized growth,"locus YPL078C, strain atp4, hits give low values",1.02
same,normalized growth,"locus YPL106C, strain sse1, hits give low values",1.03
same,normalized growth,"locus YPL240C, strain hsp82, hits give low values",1.01
same,normalized growth,"locus YPR119W, strain clb2, hits give low values",1.03
same,normalized growth,"locus YPR141C, strain kar3, hits give low values",1.05
same,normalized growth,"locus YPR163C, strain tif3, hits give low values",1.05
same,normalized growth,"locus YPR167C, strain met16, hits give low values",1.04
same,normalized growth,"strain wtn01, hits give low values",1.05

# From PubChem BioAssay AID1159580 (chemical genetic matrix, 2015)
